Compounds without any hit were thinned out: in the full panel of roughly 83,000, 20% have a hit.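 Values shown are percent growth following 48 h exposure of cells in 96-well plates to a single concentration of compound; below 10 was considered active.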 Values without a mark were called inactive. Activity calls are given as the source filed them.

The assay has as its system OVCAR-8 ovarian. The assay can be described thus: NCI-60 one-dose screen, 48 h (100 = growth as untreated, 0 = no growth, -100 = all killed). The settings on record: 10 µM. On the procedure: Growth inhibition of the OVCAR-8 human tumor cell line is measured as a screen for anti-cancer activity. Cells are grown in 96 well plates and exposed to the test compound for 48 hours. Compounds are tested at a single concentration, which is 10^-5 M for most compounds. The reported endpoint is percent growth (GI% or GIPRCNT), where numbers from 0 - 100% represent growth inhibition, and numbers from -100% - 0 represent cell death. For example, a value of 40 represents 60% growth inhibition. A value of 0 means no net growth occurred over the course of the experiment. A value of -40 indicates 40% of cells at the beginning of the experiment died by the end of the experiment. A value of -100 means all cells are dead at the end of the experiment.
NCI-60 Human Tumor Cell Lines Screen was performed using the standard one-dose NCI protocol, which is described in more detail at https://dtp.cancer.gov/discovery_development/nci-60/default.htm.
Compounds with GIPRCNT values below 10 were considered active. Activity score was based on GIPRCNT using the following formula: […]
Score is 0 for GIPRCNT values of 100 or above, 50 for GIPRCNT values of 0, and 100 for GIPRCNT values of -100.
Regarding `Fc1ccc(-c2csc(Nc3cccc(Nc4nc(-c5ccc(F)cc5)cs4)c3)n2)cc1`, the growth is 67.9%.

Turning to `Cn1cc(-c2cc3nc(-c4c[nH]c5ccccc45)cc(N)n3n2)c2cc(Cl)ccc21`, the growth was -86.1% (active).

As to `CC1(C)CC(=O)C2=C(C1)N(Cc1ccc(C(=O)O)cc1)C1=C(C(=O)CC(C)(C)C1)C2c1ccc(Cl)cc1`, the growth was 105%.

As for `Cc1ccc(S(=O)(=O)N2CCN(S(=O)(=O)c3oc(-c4ccccc4)nc3C#N)CC2)cc1`, the growth was 84.7%.

`Cc1ccc2c(c1)C(=O)/C(=C/c1ccc([N+](=O)[O-])cc1)S2`: the growth is 105%.

Consider `O=C(c1ccccc1)c1ccc2nc(-c3ccccc3Br)[nH]c2c1`, for which the growth was 12.6%.

Take `Cc1cc(N=C2NC(=O)/C(=C/c3cc(C(C)(C)C)c(O)c(C(C)(C)C)c3)S2)n[nH]1`: the growth was 8.93% (active).

Turning to `Cc1cc(N=C2NC(=O)S/C2=C\c2ccc(F)cc2)n[nH]1`, the growth was 12.2%.

For the molecule `COc1ccc(NCc2cn(-c3ccc(C(=O)O)cc3)nc2-c2ccc(F)cc2)cc1C(F)(F)F`, the growth is 37.5%.

As for `Cc1ccc(COc2ccc(NC(=O)Nc3ccc(Cl)c(C(F)(F)F)c3)cc2)cc1`, the growth is 80.4%.

`Cn1cc(-c2cc(N)n3nc(-c4cn(C)c5ccccc45)cc3n2)c2cc(F)ccc21`: the growth is -94.9% (active).

With `O=C(CSc1nc2ccccc2c(=O)n1-c1ccc(Cl)cc1)Nc1ccc(-c2nc3ccccc3[nH]2)cc1`, the growth is -17.8% (active).

In the case of `Cc1ccc2c(c1)C(=O)/C(=C/c1c[nH]c3ccccc13)S2`, the growth was 55.3%.

As to `C#C[C@]1(O)CC[C@H]2[C@@H]3CC=C4c5sc(Nc6ccc(C(F)(F)F)cn6)nc5CC[C@]4(C)[C@H]3CC[C@@]21C`, the growth was -8.07% (active).

In the case of `CCOc1ccc(/C=N/NC(=O)Cn2nc(Cc3ccc(OC)cc3)c3onc(C)c3c2=O)cc1`, the growth is 16.9%.

Take `O=C(CN1CCN(c2ncnc3c2cnn3-c2ccccc2)CC1)Nc1ccc(Br)cc1`: the growth was 64.7%.

Turning to `O=C(CC(=O)Nc1ccc(Oc2ncnc3scc(Nc4n[nH]c(=S)s4)c23)cc1)Nc1ccc(Cl)cc1`, the growth was 93.5%.

For the molecule `Cn1cc(-c2nc(N)nnc2-c2c[nH]c3ccccc23)c2cc(Br)cnc21`, the growth is 5.76% (active).

Take `O=C(Nc1ccc(OCc2ccc(F)cc2)cc1)Nc1ccc(Cl)c(C(F)(F)F)c1`: the growth was 12.8%.

As to `CCOC(=O)C1=C(N)N(c2ccc(C)cc2)C2=C(C(=O)CC(C)(C)C2)C1c1ccccc1Br` (stereo not given), the growth was 90.1%.

For the molecule `COc1ccccc1-n1cc(C#N)c(N)c1C(=O)c1ccc(Cl)cc1Cl`, the growth was 34.7%.

In the case of `COc1cc2oc(-c3cccc(C(=O)Nc4ccc(Cl)cc4)c3)cc(=O)c2c(OCCN)c1OC`, the growth is -85.5% (active).

As for `COc1ccc(Cc2nn(CC(=O)N/N=C/c3ccc([N+](=O)[O-])cc3)c(=O)c3c(C)noc23)cc1`, the growth is 56.6%.

On to `CCn1c(SCC(=O)Nc2ccc(-c3nc4ccccc4[nH]3)cc2)nc2ccccc2c1=O`, for which the growth is -85.5% (active).

Turning to `O=C(c1ccc(Cl)cc1)C(c1c[nH]c2ccccc12)c1c[nH]c2ccccc12`, the growth is -92.8% (active).

Regarding `COC(=O)CNC(=O)COc1c(OC)c(OC)cc2oc(-c3cccc(C(=O)Nc4ccc(Cl)cc4)c3)cc(=O)c12`, the growth was -69% (active).

Consider `Cc1ccc2sc3c(c2c1)Oc1nc[nH]c(=O)c1C3c1cccc(F)c1` (stereo not given), for which the growth is 107%.

Consider `O=C(Nc1ccc(OCC(=O)c2ccc(Cl)cc2)cc1)Nc1ccc(Cl)c(C(F)(F)F)c1`, for which the growth was 30.1%.

As to `COc1ccc(C2c3sc4ccc(C)cc4c3Oc3nc[nH]c(=O)c32)cc1` (stereo not given), the growth is 98.1%.

As for `CC1(C)CC[C@]2(C(=O)O)CC[C@]3(C)C(=CCC4[C@@]5(C)C[C@@H](O)[C@@H]6OC(c7cccc(F)c7)OC[C@@]6(C)C5CC[C@]43C)C2C1` (stereo not given in full), the growth was 31.7%.

Take `COc1ccc(OC)c(-n2cc(C#N)c(N)c2C(=O)c2ccc(Cl)cc2Cl)c1`: the growth was 68.8%.

As to `COc1ccc(C2c3sc4ccc(C)cc4c3Oc3nc(N)nc(N)c32)cc1` (stereo not given), the growth is 87%.

For the molecule `COc1ccc(-n2c(SCC(=O)NNS(=O)(=O)c3ccccc3)nc3ccc(Cl)cc3c2=O)cc1`, the growth is 101%.

Take `O=C(CSc1nc2ccccc2c(=O)n1-c1ccc(Cl)cc1)Nc1ccc(-c2nc3ccc([N+](=O)[O-])cc3[nH]2)cc1`: the growth was -87.5% (active).

Regarding `COc1ccc2[nH]cc(-c3nc(N)nnc3-c3cn(C)c4ncc(Br)cc34)c2c1`, the growth was 1.18% (active).

As for `COc1ccc(Cc2nn(CC(=O)N/N=C/c3ccc(Br)cc3)c(=O)c3c(C)noc23)cc1`, the growth is 33.9%.

With `O=C1NC2C=CC=CC2/C1=C1/SC(=S)N(C2CC(=O)N(c3ccc(Br)cc3)C2=O)C1=O` (stereo not given), the growth was 97.6%.

`COc1cccc(C(=O)CSc2nc(-c3ccc(OCc4ccccc4)c(OC)c3)c(C#N)c(=O)[nH]2)c1`: the growth was 105%.

Turning to `C#C[C@]1(O)CC[C@H]2[C@@H]3CC=C4c5sc(Nc6ccc(N(C)C)cc6)nc5CC[C@]4(C)[C@H]3CC[C@@]21C`, the growth is 0.0481% (active).

For `Cc1ccc(-c2nc(C#N)c(S(=O)(=O)N3CCN(S(C)(=O)=O)CC3)o2)cc1`, the growth was 25.5%.

Source of the values: PubChem BioAssay (NCI).
